This is an account of results in PubChem BioAssay (NCI).

Among the test systems are NCI-H23 lung; NCI-H226 lung; NCI-H322M lung; HOP-62 NSCLC; NCI-H460 lung; HOP-92 NSCLC; NCI-H522 lung; A549/ATCC NSCLC; 786-0 renal; COLO 205 colon; DU-145 prostate; K-562 leukemia; MALME-3M melanoma; MDA-MB-231 breast; RXF 393 renal; SF-268 CNS; SF-295 CNS; SF-539 CNS; UACC-257 melanoma; M14 melanoma.
Holding throughout (assay): NCI-60 one-dose screen, 48 h (100 = growth as untreated, 0 = no growth, -100 = all killed)
Holding throughout (details): 10 µM unless noted

This is part of a sample that, as a whole, favours compounds with a hit. Of some 83,000 tested, about 20% had one in any assay.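 Assay: single dose, 48 h. Readout: percent growth (0 = no net growth; negative = cell death). Active: <10.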 A number with no mark means an inactive call. The source made the active and inactive calls.

With `COc1ccc(-c2[nH]c3ccccc3c2C=C(C#N)C#N)cc1`, the growth in the test on NCI-H23 lung is 2.52% (active); with NCI-H226 lung, 25.8%; with NCI-H322M lung, 52.1%; in the test with HOP-62 NSCLC, 32.2%; with NCI-H460 lung it was 6.67% (active); with HOP-92 NSCLC, -17.2% (active). Further, the growth in the test with NCI-H522 lung is -48.5% (active); in the test on A549/ATCC NSCLC, 5.94% (active); with 786-0 renal it was 14.9%; with COLO 205 colon it was -8.28% (active); in the test on DU-145 prostate, -10.1% (active); in the test with K-562 leukemia it was -5.54% (active). The growth in the test with MALME-3M melanoma is 87.4%; in the test on MDA-MB-231 breast, 17.6%; in the test with RXF 393 renal, 3.79% (active); in the test with SF-268 CNS, 25.1%; in the test with SF-295 CNS, -50.4% (active); with SF-539 CNS, -26.8% (active). The growth with UACC-257 melanoma was 54.2%; in the test with M14 melanoma it was 1.05% (active).
As for `CCCCc1ccc(N=Nc2ccc(OCC[N+](C)(C)C)cc2)cc1`, the growth in the test on NCI-H23 lung is 49.2%; in the test on NCI-H226 lung it was 51.9%; in the test with NCI-H322M lung, 73.8%; in the test with HOP-62 NSCLC it was 20%; in the test with NCI-H460 lung it was 32.7%; in the test on HOP-92 NSCLC, 25.8%. Also, the growth is 34.4% in the test with NCI-H522 lung; 33.2% in the test on A549/ATCC NSCLC; 71.4% in the test with 786-0 renal; -5.3% (active) with COLO 205 colon; 60.5% with DU-145 prostate; 44.5% in the test with K-562 leukemia. In addition, the growth in the test on MALME-3M melanoma was 69.4%; in the test with MDA-MB-231 breast it was 38.5%; in the test on RXF 393 renal, 22.9%; with SF-268 CNS it was 26.9%; with SF-295 CNS, 32.9%; in the test with SF-539 CNS it was 35.9%. The growth with UACC-257 melanoma is 71.4%; in the test with M14 melanoma it was 25.8%.
As to `CCCCC(=O)Nc1c(C(=O)Nc2ccccc2)sc2nc3c(cc12)C(OC(=O)CCCC)CCC3` (stereo not given), the growth was 95.6% with NCI-H23 lung; 92.6% with NCI-H226 lung; 113% in the test with NCI-H322M lung; 101% in the test with HOP-62 NSCLC; 85.9% with NCI-H460 lung; 84.4% in the test with HOP-92 NSCLC. The growth was 77% with NCI-H522 lung; 105% with A549/ATCC NSCLC; 84.1% in the test on 786-0 renal; 90.3% with COLO 205 colon; 87.9% in the test with DU-145 prostate; 85.3% in the test on K-562 leukemia. Further, the growth is 105% with MALME-3M melanoma; 87.9% with MDA-MB-231 breast; 95.2% with RXF 393 renal; 85.7% with SF-268 CNS; 101% in the test on SF-295 CNS; 94.7% in the test on SF-539 CNS. Besides, the values for the growth in the test with UACC-257 melanoma and in the test on M14 melanoma were 110% and 97.5%, respectively.
As for `O=C(CCl)N1CCCc2ccccc21`, the growth is 101% in the test on NCI-H23 lung; 101% in the test on NCI-H226 lung; 94% in the test on NCI-H322M lung; 107% with HOP-62 NSCLC; 99.3% in the test on NCI-H460 lung; 97.2% in the test with HOP-92 NSCLC. Further, the growth with NCI-H522 lung is 96.8%; in the test with A549/ATCC NSCLC, 109%; in the test with 786-0 renal, 104%; in the test on COLO 205 colon, 108%; in the test on DU-145 prostate, 97.7%; in the test with K-562 leukemia, 101%. The growth in the test on MALME-3M melanoma was 98.3%; in the test on MDA-MB-231 breast, 99.5%; in the test with RXF 393 renal, 89.1%; in the test on SF-268 CNS, 94.9%; in the test with SF-295 CNS, 95.7%; in the test on SF-539 CNS it was 103%. For the same compound, the growth in the test on UACC-257 melanoma was 107%; in the test on M14 melanoma, 93.9%.
With `COc1ccc2c(c1)OC13Oc4cc(OC)ccc4C=C1CCCCC3=C2`, the growth with NCI-H23 lung is 91.6%; in the test with NCI-H226 lung it was 88.4%; in the test with NCI-H322M lung, 105%; in the test with HOP-62 NSCLC it was 99.3%; in the test on NCI-H460 lung it was 94.4%; with HOP-92 NSCLC it was 80.7%. Besides, the growth in the test with NCI-H522 lung was 66.2%; in the test on A549/ATCC NSCLC, 73.8%; in the test on 786-0 renal, 87.2%; with COLO 205 colon, 101%; with DU-145 prostate it was 104%; in the test on K-562 leukemia, 88.7%. Further, the growth with MALME-3M melanoma is 97.9%; in the test with MDA-MB-231 breast it was 93.8%; with RXF 393 renal, 87.5%; in the test with SF-268 CNS it was 90.7%; with SF-295 CNS it was 96.8%; in the test with SF-539 CNS it was 98.4%. The growth in the test with UACC-257 melanoma is 78.6%; in the test with M14 melanoma it was 90.4%.
Take `Cc1nnc(/N=C2\NC(=O)/C(=C/c3ccc(N(C)C)cc3)S2)s1`: the growth is 81.7% with NCI-H23 lung; 89.2% in the test with NCI-H226 lung; 85.5% with NCI-H322M lung; 65.8% with HOP-62 NSCLC; 33.2% with NCI-H460 lung; 85.1% in the test on HOP-92 NSCLC. In addition, the growth in the test on NCI-H522 lung is 2.45% (active); in the test with A549/ATCC NSCLC it was 63.5%; in the test on 786-0 renal it was 76.8%; in the test with COLO 205 colon it was 98.7%; in the test with DU-145 prostate, 84%; in the test on K-562 leukemia it was 49.7%. Besides, the growth is 56.9% in the test with MALME-3M melanoma; 103% with MDA-MB-231 breast; 76.9% in the test with RXF 393 renal; 73% in the test with SF-268 CNS; 47.9% with SF-295 CNS; 83.7% with SF-539 CNS. Further, the growth is 83.3% in the test on UACC-257 melanoma and 51.1% with M14 melanoma.
Take `O=C1CC23OC4ON=C(Br)C4C2C(O)c2ccccc2N13` (stereo not given): the growth is 87.9% with NCI-H23 lung; 97.7% in the test on NCI-H226 lung; 96.8% in the test on NCI-H322M lung; 106% in the test on HOP-62 NSCLC; 106% in the test with NCI-H460 lung; 107% with HOP-92 NSCLC. Besides, the growth in the test on NCI-H522 lung was 79.6%; in the test with A549/ATCC NSCLC it was 103%; in the test on 786-0 renal it was 101%; in the test with COLO 205 colon, 125%; in the test with DU-145 prostate it was 105%; with K-562 leukemia it was 110%. For the same compound, the growth was 79.9% in the test on MALME-3M melanoma; 98.8% with MDA-MB-231 breast; 115% in the test with RXF 393 renal; 95.1% with SF-268 CNS; 109% in the test with SF-295 CNS; 107% in the test on SF-539 CNS. Moreover, the growth is 103% in the test on UACC-257 melanoma and 92.4% in the test with M14 melanoma.
Consider `CCOC(=O)C1CCN(S(=O)(=O)/N=C2/NC(=O)NC2=C(Cl)Cl)CC1`, for which the growth is 16.7% in the test with NCI-H23 lung; 118% in the test with NCI-H226 lung; 31.1% in the test with NCI-H322M lung; 20.2% with HOP-62 NSCLC; 7.43% (active) in the test with NCI-H460 lung; -73.9% (active) with HOP-92 NSCLC. Further, the growth in the test with NCI-H522 lung was -69.4% (active); in the test with A549/ATCC NSCLC it was 21%; in the test on 786-0 renal, 3.63% (active); in the test on COLO 205 colon it was -69.6% (active); in the test on DU-145 prostate, 25.7%; in the test with K-562 leukemia it was -15.7% (active). Besides, the growth in the test with MALME-3M melanoma was -60% (active); with MDA-MB-231 breast it was 9.62% (active); with RXF 393 renal it was 83.8%; in the test on SF-268 CNS it was 11.2%; with SF-295 CNS, 17.4%; with SF-539 CNS it was -4.27% (active). For the same compound, the figures for the growth with UACC-257 melanoma and in the test on M14 melanoma were 19.9% and -22.4% (active), respectively.
